Records with an inconclusive call do not appear. Active and inactive are the calls of the source. Calls follow the shape of the dose curve; as a rule, active = well fitted cell-killing curve with a large enough effect; inconclusive = small, poorly fitted or top-dose-only effect, or effect the other way; inactive = no such curve, though single readings can be large or run the other way.
Test: Quantitative High-Throughput drug screen in 47 multiple myeloma cell lines against the NCATS MIPE library collection: UTMC2_PLB cell viability assay (AID 1919868); also: nearly all actives have a fitted effect of over 55% in size
Conditions: CellTiter-Glo ATP luminescence, 48 h; viability (% of DMSO control): at 45.8 µM (top of the series)
Description: PI: Beverly A. Mock Ph.D.
Laboratory of Cancer Biology and Genetics,
Center for Cancer Research, National Cancer Institute,
National Institute of Health, Bethesda, Maryland
Drug resistance and disease progression are common in multiple myeloma (MM) patients, underscoring the need for new therapeutic combinations. […] We hypothesized that effective combinations would reduce MYC expression and enhance p16 activity. […] These preclinical data identify potentially useful drug combinations for evaluation in drug-resistant MM and reveal potential mechanisms of combined drug sensitivity.
Described herein is the primary MIPE qHTS used to cherrypick compounds. Validated compounds were then further tested for potential synergistic activiy.
[1] Peat TJ, Gaikwad SM, Dubois W, Gyabaah-Kessie N, Zhang S, Gorjifard S, Phyo Z, Andres M, Hughitt VK, Simpson RM, Miller MA, Girvin AT, Taylor A, Williams D, D'Antonio N, Zhang Y, Rajagopalan A, Flietner E, Wilson K, Zhang X, Shinn P, Klumpp-Thomas C, McKnight C, Itkin Z, Chen L, Kazandijian D, Zhang J, Michalowski AM, Simmons JK, Keats J, Thomas CJ, Mock BA. Drug combinations identified by high-throughput screening promote cell cycle transition and upregulate Smad pathways in myeloma. Cancer Lett. 2023 Aug 1;568:216284. doi: 10.1016/j.canlet.2023.216284. Epub 2023 Jun 24. PMID: 37356470; PMCID: PMC10408729.
SEQUENCE No. (e.g., 1, 2, 3, etc.); […] (e.g., Cells, Incubation, Reagent, etc.); VALUE and DESCRIPTION.
1; Cells; 5 uL; white, solid bottom 1536-well Greiner assay plate.
2; Compounds; 23 nL; Kalypsis pin tool (Wako USA) equipped with a 1536-well pin head to transfer to the assay plates.
3; Incubation; 48 hours; 37C incubation.
4; Reagent;5uL; CellTiter Glo (Promega).
5; Detector; 425V; Luminescence; Viewlux PerkinElmer.
NOTES (numbers refer to Sequence numbers above)
1. The cell-based screening methods employed in this study were like those previously published. Briefly, the corresponding myeloma cell lines were screened in 1,536-well plates with 500 cells, 5-uL per well for inhibition of cell viability (assessed by measuring ATP levels with CellTiterGlo).
2. NCATS MIPE 4.0 library of approved and investigational drugs were added using the Kalypsis pin tool. Wells treated with DMSO only for 100% viability and media only for 0% viability were used as controls.
3. The assay plates were covered and incubated for 48 hours in a 37C, 5% CO2 incubator with controlled humidity.
4. After 48 hours, CellTilter-GloTM luminescent substrate mix (Promega) reagent was added to the assay plate and plates we incubated for 5 min at room temperature.
5. Signal was measured as median relative luminescence units on a ViewLux (PerkinElmer) multiplate reader.
[1] Heske CM, Davis MI, Baumgart JT, Wilson K, Gormally MV, Chen L, Zhang X, Ceribelli M, Duveau DY, Guha R, Ferrer M, Arnaldez FI, Ji J, Tran HL, Zhang Y, Mendoza A, Helman LJ, Thomas CJ. Matrix Screen Identifies Synergistic Combination of PARP Inhibitors and Nicotinamide Phosphoribosyltransferase (NAMPT) Inhibitors in Ewing Sarcoma. Clin Cancer Res. 2017 Dec 1;23(23):7301-7311. doi: 10.1158/1078-0432.CCR-17-1121. Epub 2017 Sep 12. PMID: 28899971; PMCID: PMC6636827.
For `Cc1oncc1C(=O)Nc1ccc(C(F)(F)F)cc1`, the Potency was “inactive”. In the case of `CCn1c(-c2nonc2N)nc2cnc(Oc3cccc(NC(=O)c4ccc(OCCN5CCOCC5)cc4)c3)cc21`, the Potency is reported as 0.935 µM (active). In the case of `COc1cccc2cc(-c3nc(C4CCC(C(=O)O)CC4)n4ncnc(N)c34)[nH]c12` (stereo not given), the Potency is reported as 0.235 µM (active). For `CO[C@@H]1[C@H](N(C)C(=O)c2ccccc2)C[C@H]2O[C@]1(C)n1c3ccccc3c3c4c(c5c6ccccc6n2c5c31)C(=O)NC4`, the Potency was 0.935 µM (active). In the case of `O=C(O)COCCN1CCN(C(c2ccccc2)c2ccc(Cl)cc2)CC1` (stereo not given), the Potency is reported as “inactive”. For `CNC[C@H](O)c1cccc(O)c1`, the Potency was 0.0021 µM (active). For `Cn1cc(-c2ccc3nnc(C(F)(F)c4ccc5ncccc5c4)n3n2)cn1`, the Potency was “inactive”. In the case of `Cc1cccc(-c2[nH]c(C(C)(C)C)nc2-c2ccc3nccnc3c2)n1`, the Potency is reported as 2.64 µM (active). In the case of `CCCn1c(=O)c2[nH]c(C34CC5CC3C[C@@H](C5)C4)nc2n(CCC)c1=O`, the Potency is reported as “inactive”. In the case of `CCN(c1ccccc1)c1cc(NC)[n+](C)c(C)n1`, the Potency is reported as “inactive”. For `c1ccc([C@H]2CN3CCSC3=N2)cc1`, the Potency was “inactive”. In the case of `CC1(C)Cc2c(-c3ccccc3)c(-c3ccc(Cl)cc3)c(CC(=O)O)n2C1`, the Potency is reported as 16.6 µM (active). For `Cn1cnc([N+](=O)[O-])c1Sc1ncnc2nc[nH]c12`, the Potency was 5.26 µM (active). For `COc1ccc2c3n(c(=NC(=O)c4cccnc4)nc2c1OC)CCN3`, the Potency was 3.32 µM (active). For `CCOC(=O)C1=C[C@]2(CC)CCCN3CCc4c(n1c1ccccc41)[C@@H]32`, the Potency was 9.35 µM (active). For `Oc1cccc(-c2nc(N3CCOCC3)c3oc4ncccc4c3n2)c1`, the Potency was 0.0382 µM (active). For `CS(=O)(=O)Oc1ccc2c(NC(N)=O)c(C(=O)c3ccc(Cl)cc3Cl)oc2c1`, the Potency was 16.6 µM (active). In the case of `CN1CCN(CCCN2c3ccccc3Sc3ccc(C(F)(F)F)cc32)CC1`, the Potency is reported as 10.5 µM (active). For `CCC(C)(C)C(=O)O[C@H]1C[C@@H](C)C=C2C=C[C@H](C)[C@H](CC[C@@H]3C[C@@H](O)CC(=O)O3)[C@H]21`, the Potency was 14.8 µM (active). With `CC(C)C[C@H](NC(=O)[C@@H](O)[C@H](N)Cc1ccccc1)C(=O)O` the Potency was 23.5 µM (active). With `CCCS(=O)(=O)Nc1ccc(F)c(C(=O)c2c[nH]c3ncc(-c4ccc(Cl)cc4)cc23)c1F` the Potency was 14.8 µM (active). In the case of `Cc1ccc(-n2nc(C(C)(C)C)cc2NC(=O)Nc2ccc(OCCN3CCOCC3)c3ccccc23)cc1`, the Potency is reported as 4.18 µM (active). For `CCOc1cc(C(=O)Nc2ccc(Cl)c(-c3nc4ccccc4[nH]3)c2)cc(OCC)c1OCC`, the Potency was “inactive”. In the case of `CC(C)NCC(O)COc1ccc(COCCOC(C)C)cc1` (stereo not given), the Potency is reported as “inactive”. With `OC(CN1CCC(Cc2ccc(F)cc2)CC1)c1ccc(Cl)cc1` (stereo not given) the Potency was “inactive”. With `CC[C@H](Nc1ncnc2nc[nH]c12)c1nc2cccc(F)c2c(=O)n1-c1ccccc1` the Potency was 5.9 µM (active). For `N[C@@H]1CONC1=O`, the Potency was “inactive”. In the case of `CCCCCCCc1ccc(CCc2cccc(O)c2C(=O)O)cc1`, the Potency is reported as 29.6 µM (active). For `Cc1cc2c(C(C)C)c(O)c(O)c(C=O)c2c(O)c1-c1c(C)cc2c(C(C)C)c(O)c(O)c(C=O)c2c1O`, the Potency was 5.9 µM (active). In the case of `O=S(=O)(N=Cc1c(O)ccc2ccccc12)c1cccs1`, the Potency is reported as 18.7 µM (active). For `Cc1cc(Nc2nc(N[C@@H](C)c3ncc(F)cn3)ncc2Cl)n[nH]1`, the Potency was 6.62 µM (active). With `NC(=O)c1ccc(-c2nc(-c3ccc4c(c3)OCCO4)c(-c3ccccn3)[nH]2)cc1` the Potency was “inactive”. With `Cn1cnc2c(F)c(Nc3ccc(Br)cc3Cl)c(C(=O)NOCCO)cc21` the Potency was “inactive”. With `C#Cc1cccc(Nc2ncnc3cc(OCCOC)c(OCCOC)cc23)c1` the Potency was 4.18 µM (active). For `Cc1c(CN2CCN(C(=O)C(C)C)CC2)sc2c(N3CCOCC3)nc(-c3cnc(N)nc3)nc12`, the Potency was 0.0526 µM (active). For `N#CC[C@H](C1CCCC1)n1cc(-c2ncnc3[nH]ccc23)cn1`, the Potency was 9.35 µM (active). With `COc1ccc2nc(S(=O)Cc3ncc(C)c(OC)c3C)[nH]c2c1` (stereo not given) the viability (% of DMSO control) was 120% (active). For `Nc1nccc(-c2ccc3noc(-c4ccc(Cl)cc4)c3c2)n1`, the Potency was “inactive”. For `O=c1n(CCCN2CCN(c3cccc(Cl)c3)CC2)nc2ccccn12`, the Potency was “inactive”. With `Cc1cc([C@@H](C)Nc2ccccc2C(=O)O)c2nc(N3CCOCC3)cc(=O)n2c1` the Potency was 3.82 µM (active).

— PubChem BioAssay (NCATS)
Potency is read from the fitted curve at half-maximal effect.
